From PubChem BioAssay (NCI) come the findings set out here.

About 83,000 compounds went through this panel and 20% of them were active in at least one assay; those are over-represented in the sample as a whole.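 Results are percent growth after 48 hours of single-concentration exposure. 100 means growth as in untreated cells, lower positive values show inhibition; negative values down to -100 show cell death.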 Unmarked numbers belong to inactive results. Active and inactive are the calls of the source. How the source made its calls: active means growth percent below 10; inactive means the rest.

What all share (assay): NCI-60 one-dose screen, 48 h (100 = growth as untreated, 0 = no growth, -100 = all killed)
Conditions in all cases: 10 µM unless noted

Assay [1] relates to NCI-H226 lung.
Assay [2] has as its system NCI-H322M lung.
The test system of assay [3] is HOP-62 NSCLC.
Assay [4] deals with NCI-H460 lung.
Assay [5] has as its system HOP-92 NSCLC.
Assay [6] relates to NCI-H522 lung.
Assay [7] deals with 786-0 renal.
Assay [8] deals with COLO 205 colon.
Assay [9] deals with DU-145 prostate.
In assay [10] the test system is A549/ATCC NSCLC.

Take `CCCCN1C(=O)/C(=c2\sc3n(c2=O)C2C(NN=3)N(CC)C(=O)N2CC)c2cc(Cl)ccc21` (centres undefined): the growth was 89.8% in [1]; 96.3% in [2]; 83.1% in assay [3]; 78.5% in [4]; 71.3% in [5]; 46.5% in [6]. The growth was 90.7% in [7], 114% in assay [8] and 94.8% in assay [9].

For the compound `Cc1ccc(CNS(=O)(=O)/N=C2\NC(=O)NC2=C(Cl)Cl)cc1`, the growth in assay [1] was 79.1%; in assay [2], 99.9%; in [3], 46.2%; in [4], 75.3%; in assay [5] it was -1.1% (active); in [6], 36.8%. Further, the growth in [10] is 99.2%; in [7] it was 36.6%; in [8], 113%; in assay [9] it was 32.6%.

For `CCC/C=C/C=C/C(=O)N[C@@H](Cc1cc(F)cc(F)c1)C(=O)N[C@@H]1C(=O)N2CCC[C@H]2C(=O)N2CCCC[C@H]2C(=O)N[C@@H](C)C(=O)N2C[C@H](C)C[C@H]2C(=O)O[C@H]1C`, the growth in [1] is 19.9%; in assay [2], 36.5%; in assay [3], 31.6%; in assay [4], 11.9%; in assay [5] it was 23%; in assay [6], 17.9%. The growth in assay [10] was 31.8%; in assay [7], 37.8%; in assay [8] it was -54.1% (active); in assay [9], 22.6%.

Turning to `O=C1Nc2cc(Cl)ccc2/C1=C\c1ccc(OCc2ccc(Br)cc2F)cc1`, the growth in assay [1] was -50.9% (active); in assay [2], -23.8% (active); in assay [3], -21.1% (active); in [4] it was -82.4% (active); in assay [5], -58.5% (active); in assay [6], -28.2% (active). Besides, the growth in assay [10] was -28.9% (active); in [7] it was -92.5% (active); in [8], 12.4%; in assay [9], -13.2% (active).

For `NC(=O)c1c(NC(=O)c2ccc(C3CCCCC3)cc2)sc2c1CCC(=O)C2`, the growth in assay [1] was 19.6%; in assay [2] it was 97.8%; in assay [3], 56.4%; in [4], 15.8%; in assay [5] it was -15.4% (active); in [6] it was -2.16% (active). Also, the growth is 26.3% in assay [7], -36.1% (active) in assay [8] and 49.2% in assay [9].

Turning to `Cn1c(SCC(=O)Nc2ccc(-c3nc4ccc([N+](=O)[O-])cc4[nH]3)cc2)nc2ccccc2c1=O`, the growth in assay [1] was 37.9%; in assay [2], 68.6%; in assay [3] it was 94.9%; in assay [4] it was 82.3%; in [5] it was 59.5%; in assay [6] it was 74.1%. The results for the growth in assay [7], in assay [8] and in [9] were 81.5%, 98.4% and 90.6%, respectively.

As for `Clc1ccc2oc3c(NCCCN4CCOCC4)c4ccccc4nc3c2c1`, the growth in [1] is 16.4%; in [2] it was 21.6%; in [3], 43.5%; in [4], 6.4% (active); in [5], 33%; in assay [6], 28.2%. In addition, the growth was 20% in assay [7], 13.2% in assay [8] and 16.8% in assay [9].

With `O=C(CSc1nc2sc3c(c2c(=O)n1-c1ccc(Cl)cc1)CCCC3)NNC(=O)Nc1ccc(Cl)c(C(F)(F)F)c1`, the growth in assay [1] was 53.4%; in assay [2], 52.2%; in assay [3] it was 58.8%; in assay [4], 11.8%; in assay [5], -12.3% (active); in [6] it was 5.53% (active). Besides, the results for the growth in assay [7], in assay [8] and in [9] were 52.2%, 53.4% and 32.2%, respectively.

Consider `O=C(N/N=C/c1ccc([N+](=O)[O-])s1)c1[nH]c2ccc(Br)cc2c1-c1ccccc1`, for which the growth in assay [1] is 23.7%; in assay [2] it was 54.9%; in [3] it was 27.2%; in assay [4], -26.1% (active); in assay [5], -7.35% (active); in assay [6], -44.5% (active). The growth was 9.9% (active) in [7], -55.5% (active) in assay [8] and 20.4% in assay [9].

With `Fc1ccc(-c2nc(C(Cl)Cl)nc3cc(-c4ccccc4)nn23)cc1`, the growth in assay [1] was 74.7%; in assay [2] it was -41.6% (active); in [3], -19.5% (active); in [4] it was -67.6% (active); in [5] it was 12.8%; in assay [6], -41.4% (active). Further, the values for the growth in assay [7], in assay [8] and in assay [9] were 70%, -76.3% (active) and -18.2% (active), respectively.

Consider `Cc1ccc(C(=O)Nc2cccc(C(F)(F)F)c2)cc1Nc1nc(-c2cnccn2)nc2c1cnn2C`, for which the growth in [1] is 71.6%; in [2], 73%; in assay [3], 46.6%; in [4], 69.9%; in assay [5], 35.3%; in assay [6], 73.2%. For the same compound, the growth in assay [7] is 74%; in assay [8], 20.4%; in assay [9], 96.6%.

On to `CCOC(=O)c1c(Nc2ccccc2)nn2c(N)c(C#N)c(-c3ccc(Cl)cc3)nc12`, for which the growth in assay [1] was 42.1%; in assay [2], 77.4%; in assay [3] it was 53.9%; in assay [4] it was 12.1%; in [5] it was 43.2%; in [6], 72.3%. The growth in assay [7] was 38.7%; in assay [8], 69.4%; in assay [9], 62%.

Take `O=C(CCCN1C(=O)/C(=C/c2ccccc2F)SC1=S)N1CCOCC1`: the growth in [1] is 110%; in assay [2], 85.5%; in assay [3], 119%; in assay [4], 97.8%; in [5], 86.4%; in [6] it was 48.8%. Also, the growth in assay [7] was 89.8%; in assay [8], 126%; in assay [9] it was 74.5%.

Take `CS(=O)(=O)c1ccc(-c2nc3ccccn3c2/C=N/Nc2nc(-c3ccc(Br)cc3)cs2)cc1`: the growth in assay [1] is 108%; in [2], 111%; in assay [3] it was 121%; in assay [4], 104%; in assay [5], 116%; in assay [6], 99.8%. Moreover, the results for the growth in [7], in assay [8] and in [9] were 84.8%, 116% and 109%, respectively.
